# Data: PubChem BioAssay AID686978 (National Center for Advancing Translational Sciences (NCATS), 2013)
# Among all 420,000 compounds or so, about 64,000 (15%) were called active. Roughly 27% stayed inconclusive and do not appear here. Calls follow the shape of the dose curve; as a rule, active = well fitted inhibition curve with a large enough effect; inconclusive = small, poorly fitted or top-dose-only effect; inactive = flat fitted curve, though single readings scatter. The list is a sample of the results. A call without a number means that no potency is given here.
# Assay: qHTS for Inhibitors of human tyrosyl-DNA phosphodiesterase 1 (TDP1): qHTS in cells in absence of CPT; also: nearly all actives have a fitted effect of over 55% in size
# Conditions: DT40 Tdp1-/- hTDP1 cells, no CPT, ATP luminescence, 48 h; activity change, negative = growth inhibition: at 46.2 µM (top of the series)
# Outline: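 Growth kinetics read by CellTiter-Glo luminescence after ≥48 hr at 37 °C. Cells: DT40 Tdp1-/- stably carrying human TDP1, 400 per well, compound exposure in the absence of CPT (DMSO vehicle).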
# Potency is read from the fitted curve at half-maximal effect.
row,Structure (SMILES),Potency
1,O=C(Nc1ccccc1)Nc1nnc(COc2ccccc2F)s1,10.3 µM (active)
2,O=C(CN(c1cc(C(F)(F)F)ccc1Cl)S(=O)(=O)c1ccccc1)NCc1cccnc1,18.4 µM (active)
3,COc1ccc(CN2CC[C@H]3C=CC[C@@H](C(=O)N4CCOCC4)[C@H]3C2=O)cc1OC,inactive
4,COC(=O)[C@@]1(Cc2ccc(OC)cc2)[C@H]2c3cc(C(=O)N4CCCC4)n(Cc4ccc(OC(F)(F)F)cc4)c3C[C@H]2CN1C(=O)c1ccccc1,18.4 µM (active)
5,CC1Oc2ccccc2N(Cc2cccnc2)C1=O (stereo not drawn),inactive
6,Cc1c(NC(=O)C(C)OC(=O)c2ccccc2O)c(=O)n(-c2ccccc2)n1C (stereo not drawn),inactive
7,CCOc1ccccc1NS(=O)(=O)c1c[nH]c(C(=O)OC)c1,inactive
8,CC(C)N1C(=O)N(c2ccccc2)C(C)(O)CC1(C)C (stereo not drawn),inactive
9,C=CCSc1ccc(S(=O)(=O)N2CCN(C)CC2)cn1,inactive
10,N#Cc1nc(/C=C/c2ccc(F)cc2)oc1NCc1ccc(F)cc1,inactive
11,CCOC(=O)N1CCC(Nc2c(NCCN3CCN(c4cccc(Cl)c4)CC3)c(=O)c2=O)CC1,inactive
12,Cc1ccc(NC(=O)NC2CCCCC2)cc1S(=O)(=O)N1CCOCC1,inactive
13,CCc1nnc(NC(=O)c2c(O)c3c([nH]c2=O)CCCC3)s1,inactive
14,O=C(Nc1ccccn1)C1CCN(S(=O)(=O)c2ccc3c(c2)OCCO3)CC1,inactive
15,CN1CC(=O)N=C1N,inactive
16,Cc1ccc(NC(=O)C/C(N)=N/O)cc1Cl,inactive
17,Cc1ccccc1CSc1nnc(Cn2c(=O)sc3ccccc32)n1C,inactive
18,CC1CCN(C(=O)Cn2cc(C(=O)c3ccco3)c3ccccc32)CC1,inactive
19,COc1ccc(NC(=S)NC2CCS(=O)(=O)C2)cc1 (stereo not drawn),inactive
20,CCOc1ccc(Nc2oc(/C=C/c3ccc(F)cc3)nc2C#N)cc1,inactive
21,Cn1cccc1/C=C1\SC(=O)N(CC(=O)Nc2ccc(F)cc2)C1=O,inactive
22,CC(C)Nc1nc(N(c2ccccc2)c2ccccc2)nc(-n2ccnc2)n1,inactive
23,COCCNc1nc2nonc2nc1N1CCCC1c1nccs1 (stereo not drawn),inactive
24,CC(=O)O[C@H]1CC[C@@]2(C)[C@@H](CC[C@@H]3[C@@H]2CC[C@]2(C)[C@@H](C(C)(C)O)C[C@@H]32)C1,inactive
25,O=c1oc2ccccc2c(=O)c2ccccc12,inactive
26,CCn1c(=S)sc2c(=O)n(CC(=O)Nc3ccc(OC)cc3)c(C)nc21,inactive

row,Structure (SMILES),Potency
1,CCn1c(SCC(=O)Nc2ccc3c(c2)OCCO3)nnc1-c1ccncc1,inactive
2,COc1ccc(N2C(=O)CC(SC(C)C)C2=O)cc1 (stereo not drawn),inactive
3,CCN(CC)Cc1c(C(=O)OC)nnn1-c1nonc1N,inactive
4,CCOc1ccc2nc(SC(CC)C(=O)Nc3cc(C)on3)sc2c1 (stereo not drawn),18.4 µM (active)
5,Cn1c2c(c(=O)n(C)c1=O)[C@@H]1c3c(ccc4ccccc34)OC[C@@H]1CO2,inactive
6,CCN(CC)S(=O)(=O)c1ccc(OC)c(NC(=O)CCc2c(C)noc2C)c1,inactive
7,COc1ccccc1OCC(=O)Nc1nnc2n1CCS2,inactive
8,O=C(COc1ccccc1)NCc1ccc2c(c1)OCO2,inactive
9,COc1ccc(C2/C(=C(/O)c3ccc4c(c3)CC(C)O4)C(=O)C(=O)N2Cc2ccncc2)cc1 (stereo not drawn),inactive
10,Cc1nc(-c2ccc(F)cc2)c(CC(=O)N(C)CC(=O)Nc2c(C)cccc2C)s1,inactive
11,CC(NC(=O)C(=O)NN=C1CCC(C(C)(C)C)CC1)c1ccccc1 (stereo not drawn),inactive
12,C=CCOC(=O)C1=C(C)NC(SCC(=O)OCC)=C(C#N)C1c1ccc(C)cc1 (stereo not drawn),inactive
13,CC1=C(c2ccc(C)cc2)S(=O)(=O)NC1=NCCCN1CCN(c2cc(C)ccc2C)CC1,3.66 µM (active)
14,NC(=O)COC(=O)c1sc2cc(F)ccc2c1Cl,inactive
15,COc1ccc(C(=O)CSc2nccc(=O)[nH]2)cc1,inactive
16,COc1cc(NC(=O)CCNC(=O)Cn2ccc3ccccc3c2=O)cc(OC)c1OC,inactive
17,COc1ccc(/C=N/Nc2nc3ccccc3o2)cc1OC,inactive
18,Cc1cc(C)c(OCC(=O)N/N=C/c2ccco2)c(C)c1,16.4 µM (active)
19,CCOC(=O)CC(NC(=O)C1c2ccccc2Oc2ccccc21)c1ccc(C)cc1 (stereo not drawn),inactive
20,Fc1ccc2nc(N3CCCCC3)sc2c1,inactive
21,O=C1c2ccccc2C(c2nc3ccccc3[nH]2)N1c1ccccc1 (stereo not drawn),inactive
22,CCOc1ccc(-c2cc3c(=O)n(CC(=O)NCc4ccc(OC)cc4)ccn3n2)cc1,inactive
23,CCN(CC)c1ccc(NC(=O)CN2CCN(c3ccccn3)CC2)cc1,inactive
24,COc1cccc(NC(=O)C2CCCN2C(=O)OCc2ccccc2)c1 (stereo not drawn),inactive
25,COc1ccc(CNc2ncncc2-c2ccccc2C)c(OC)c1,inactive
26,CCOC(=O)N1CCC(c2cc(=O)n(-c3ccccc3)[nH]2)CC1,inactive

row,Structure (SMILES),Potency
1,CCc1ccccc1NC1c2ccccc2C(=O)N1c1cccnc1 (stereo not drawn),inactive
2,CC1CCCN(S(=O)(=O)c2ccc(C(=O)Nc3nnc(-c4ccncc4)o3)cc2)C1 (stereo not drawn),10.3 µM (active)
3,COc1cccc(C(=O)Nc2ccc3nc4n(c(=O)c3c2)CCCCC4)c1,20.6 µM (active)
4,Cc1ccc(-c2c[n+](CC(=O)Nc3ccccc3)c3n2CCC3)cc1,11.6 µM (active)
5,O=C(NCc1ccccc1)C1CCCN(S(=O)(=O)c2cccs2)C1 (stereo not drawn),inactive
6,COc1ccc(OC)c(NC(=O)Cn2c(=O)n(Cc3ccccc3)c(=O)c3ccccc32)c1,inactive
7,Cc1ccc(NS(=O)(=O)c2ccc(-c3ccc(=O)[nH]n3)o2)c(C)c1,inactive
8,O=C(c1cccs1)N(Cc1cc2ccccc2[nH]c1=O)CC1CCCO1 (stereo not drawn),inactive
9,CCc1cc(=O)oc2cc(C)cc(OC(C)C(=O)O)c12 (stereo not drawn),inactive
10,C=CCNC(=O)COC(=O)c1ccccc1C(=O)N(C)C1CCCCC1,inactive
11,CCc1nnc(NC(=O)CCC(=O)O)s1,inactive
12,COc1cccc(/C=C2/SC(=S)N(CC(=O)NC3C=CS(=O)(=O)C3)C2=O)c1 (stereo not drawn),inactive
13,C/C(CCc1ccccc1)=N\NC(=O)c1ccc(CN2CCOCC2)cc1,inactive
14,O=c1cc(CO)oc(CN2CCC(Cc3ccccc3)CC2)c1O,inactive
15,O=c1c2ccccc2nc2n1C(CSc1ccc(Cl)cc1)CN2 (stereo not drawn),inactive
16,Nc1ccc2nn(-c3ccc(Cl)cc3)nc2c1,9.2 µM (active)
17,O=C(Cc1ccc(Cl)cc1)c1ccccc1,inactive
18,Cc1ccc(Cl)cc1NC(=O)CCC(=O)N1CC(C)Sc2ccccc21 (stereo not drawn),18.4 µM (active)
19,COc1ccccc1C(=O)COC(=O)COc1ccc(C#N)cc1,inactive
20,CC(=O)Nc1ccc(-c2cn3cccnc3n2)cc1,inactive
21,O=C(CC(c1cccs1)N1Cc2ccccc2C1=O)Nc1ccc(F)cc1F (stereo not drawn),16.4 µM (active)
22,O=C(Nc1ccccc1C(=O)N1CCCCC1)c1ccco1,inactive
23,CCCN(C(=O)Cn1cc(S(=O)(=O)N2CCN(c3ccccc3F)CC2)c2ccccc2c1=O)c1cccc(C)c1,18.4 µM (active)
24,COCCn1c(SCC(=O)Nc2cc(Cl)ccc2OC)nc2c(c1=O)SC(C)C2 (stereo not drawn),20.6 µM (active)
25,Cc1cnc(NC(=O)C2CCCC2)s1,inactive
26,O=C(NCCCN1CCCC1=O)c1cccc(S(=O)(=O)NCc2ccccc2)c1,inactive

row,Structure (SMILES),Potency
1,COC(=O)c1cccc(Cn2nnc3sc4c(c3c2=O)CCC(C(C)(C)C)C4)c1 (stereo not drawn),18.4 µM (active)
2,CCCCN(C(=O)c1ccc(C)o1)c1c(N)n(CCCC)c(=O)[nH]c1=O,inactive
3,C=CCn1c(P(C)(=O)O)nc2ccccc21,inactive
4,CCOC(=O)CCP(=O)(O)C(O)(c1ccccc1)c1ccccc1,inactive
5,CS(=O)(=O)N1CCC2(CC1)CN(Cc1cc(C(F)(F)F)cc(C(F)(F)F)c1)C2,inactive
6,CCOc1ccc(-c2nnn(CC(=O)N3CCN(c4ccc(F)cc4)CC3)n2)cc1OCC,inactive
7,COc1ccc(S(=O)(=O)N2CCN(CC(=O)N3CCNC3=O)CC2)cc1OC,inactive
8,COc1cccc(Cn2c(SCc3ccc(C(=O)N4CCCCC4)cc3)nc3ccncc32)c1,20.6 µM (active)
9,C[C@H](NC(=O)c1nc[nH]c1C(=O)NCC(=O)OC(C)(C)C)c1ccccc1,inactive
10,O=C(Nc1ccccc1-c1nnn(CC(=O)N2CCN(c3ccccc3)CC2)n1)c1cccs1,23.1 µM (active)
11,CCOc1c2ccc(C(=O)NCc3ccc(OC(F)(F)F)cc3)cc2nn1C,inactive
12,CC(=O)OCC1(O)CC23CCC4c5ccoc5CCC4(C)C2CCC1C3 (stereo not drawn),14.6 µM (active)
13,COc1ccc(CNC(=O)C2CCN(S(=O)(=O)N3CCOCC3)CC2)cc1,inactive
14,COc1ccc(NC(=O)c2sccc2SCC#N)cc1,inactive
15,O=C(Nc1nnc(C2CC2)s1)c1ccccn1,16.4 µM (active)
16,COc1cccc(-c2ccc(C#N)c(SCC(=O)NCCc3ccc(Cl)cc3)n2)c1,inactive
17,CC/C(=N\NC(=S)NC(C)C)c1ccc(OC(F)F)cc1,16.4 µM (active)
18,COC(=O)C1=C(O)/C(=C/c2ccc(OCC(=O)Nc3ccccc3)cc2)N=C1C,inactive
19,Cc1nc2c(C(=O)NCc3ccc4c(c3)OCO4)c[nH]n2c(=O)c1Cc1ccccc1F,inactive
20,Cc1cc(O)ccc1NC1=CC(=O)CC(C)(C)C1,inactive
21,CCn1cc(CNC(=O)c2cc([N+](=O)[O-])c(C)c([N+](=O)[O-])c2)cn1,inactive
22,O=C(Nc1ccccc1N1CCCCC1)c1cccc(F)c1,inactive
23,CCNC(=S)N(CCN(CC)CC)Cc1cc2cc3c(cc2[nH]c1=O)OCO3,inactive
24,CCCCc1cc2c(s1)CCCC/C2=N/O,inactive
25,O=C(NCc1cc(F)cc(C(F)(F)F)c1)C1CCC(=O)N(C2CCCC2)C1 (stereo not drawn),inactive
